The text below walks through data of PubChem BioAssay (NCI).

Molecules are shown by their SMILES. About 83,000 compounds went through this panel and 20% of them were active in at least one assay; those are over-represented in the sample as a whole.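 Cell lines were cultured in 96-well plates, exposed to a single compound concentration, and assessed for percent growth 48 hours later.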 Values without a mark were called inactive. Activity calls are given as the source filed them.

The test system of this experiment is IGROV1 ovarian. The experiment can be described thus: NCI-60 one-dose screen, 48 h (100 = growth as untreated, 0 = no growth, -100 = all killed). Particulars: 10 µM unless noted. How it is done: Growth inhibition of the IGROV1 human tumor cell line is measured as a screen for anti-cancer activity. Cells are grown in 96 well plates and exposed to the test compound for 48 hours. Compounds are tested at a single concentration, which is 10^-5 M for most compounds. The reported endpoint is percent growth (GI% or GIPRCNT), where numbers from 0 - 100% represent growth inhibition, and numbers from -100% - 0 represent cell death. For example, a value of 40 represents 60% growth inhibition. A value of 0 means no net growth occurred over the course of the experiment. A value of -40 indicates 40% of cells at the beginning of the experiment died by the end of the experiment. A value of -100 means all cells are dead at the end of the experiment.
NCI-60 Human Tumor Cell Lines Screen was performed using the standard one-dose NCI protocol, which is described in more detail at https://dtp.cancer.gov/discovery_development/nci-60/default.htm.
Compounds with GIPRCNT values below 10 were considered active. Activity score was based on GIPRCNT using the following formula: […]
Score is 0 for GIPRCNT values of 100 or above, 50 for GIPRCNT values of 0, and 100 for GIPRCNT values of -100.
Regarding `NC(=O)c1ccc(NC(=O)c2oc3ccccc3c2-c2cnn(-c3ccccc3)c2)cc1`, the growth is 10.6% [50 µM].
As for `COC(=O)c1c2c(c(C)[n+]([O-])c1C)C(=O)C=CC2=O`, the growth was -38.2% (active).
For the compound `Cc1cc(C(=O)Nc2cc(Nc3ncccc3-c3ncnc4nc[nH]c34)ccc2F)cc(C(F)(F)F)c1`, the growth was 103%.
In the case of `CCCCCCCCNc1cc2c3c(c1)CCCN3CCC2`, the growth was 29.7%.
Regarding `CN(C)c1ccc(C(=NO)c2ccc(N(C)C)cc2)cc1`, the growth was 51.9%.
Regarding `O=c1[nH]c(-c2ccc(Cl)cc2)cn1-c1ccc(-n2cc(-c3ccc(Cl)cc3)[nH]c2=O)cc1`, the growth is 102%.
The result for `CCCCc1oc2ccccc2c1C(=O)c1ccc(O)cc1` reads 79.6%; that for `Cc1ccc2[nH]c(-c3ccc(S(C)(=O)=O)cc3)c(/C=N/N=C(N)N)c2c1`, 76.2%.
For `N#Cc1nc2c(S(=O)(=O)c3ccccc3)c(N)n(Cc3cccnc3)c2nc1C#N`, the growth is 46.1%.
Take `Cc1c2cc[nH]c(=O)c2c(C)c2c1[nH]c1ccc(OC(=O)c3ccccc3)cc12`: the growth was 30.6%.
Turning to `O=C1/C(=C/c2ccc(C(F)(F)F)cc2)COc2ccc(O)c(O)c21`, the growth is -49.6% (active).
For `O=C1/C(=C/c2ccccc2)CN(C(=O)c2cccnc2)C/C1=C\c1ccccc1`, the growth was 2.89% (active).
For `CCOC(=O)c1c2c(n3c1NCC3)-c1ccccc1C2=O`, the growth was 67.3%.
Regarding `CCNCc1ccc(O)c2ncccc12`, the growth is 46%.
The result for `CCOC(=O)Cn1c(=O)c2c3ccccc3n(C)c2n2nnc(-c3ccccc3)c12` reads 58.6%; that for `CNCc1cccc2c1OCCOCCN(C)C(=O)CN(C)S(=O)(=O)c1ccc(cc1)-c1cnc(N)c(n1)C(=O)N2`, 51.4%; that for `CCN(CC)CCNC(=O)c1ccc(-c2nc3ccc4[nH]ncc4c3c3c2CCCC3)cc1`, 35.3%.
Turning to `CCN1C(=O)N(CC)C2C1NN=c1s/c(=C\c3cc4ccccc4[nH]3)c(=O)n12` (stereo not given), the growth was 12.1%.
For `Nc1nc(C(=O)N/N=C/c2ccc(N3CCOCC3)cc2)nn1-c1ccc(S(N)(=O)=O)cc1`, the growth was 94%.
In the case of `COc1cc(C2=NN(C(C)=O)C(c3ccc(N(C)C)cc3)C2)cc(OC)c1OC` (stereo not given), the growth is 76.7%.
With `COc1ccc2c(c1)c(-c1nc(-c3cn(C)c4ncccc34)cs1)cn2CCO` the figure was 85.2%.
As to `O=C(CSc1nc2ccc([N+](=O)[O-])cc2[nH]1)Nc1ccc(Br)cc1`, the growth is 63.8%.
As for `CCN(CC)c1ccc(N2C(=O)/C(=C/c3cccs3)SC2=S)cc1`, the growth is 99.4%.
For `CC(=O)c1c(Nc2ccc(F)c(F)c2F)[nH]c2c(F)cc(F)cc2c1=O`, the growth is 16.2%.
`CC[C@H](Nc1nc(N)nc(C)c1C#N)c1nc2cccc(NCCCCCC(=O)NO)c2c(=O)n1-c1ccccc1`: the growth was 9.52% (active).
The result for `CCOC(=O)c1c(NC(=O)CSc2n[nH]c3nc4ccccc4n23)sc(CC)c1C` reads 20.4%; that for `COc1ccc2c(c1)c(-c1ccc(-c3cn(C)c4ccc(OC)cc34)[nH]1)cn2C`, 23.1%.
The result for `Cn1cc(-c2nc(-c3c[nH]c4ccncc34)cs2)c2cc(Br)ccc21` reads -82.8% (active).
As for `Cc1ccccc1CNc1c2ccccc2nc2ccccc12`, the growth is 14.8%.
Consider `Cc1[nH]c(C(=O)Nc2cccc(OC3CCNCC3)c2)c(Cl)c1Cl`, for which the growth is 60.6%.
With `COc1cc2c(/C=C3\C(=O)Nc4ccccc43)c(C(=O)O)[nH]c2cc1C` the figure was -10% (active); with `CC/C=C\C/C=C/C=C1/C(=O)C=C[C@@H]1C/C=C\CCCC(=O)OC`, 65.4%; with `c1ccc(CNc2ccc3nc(CCC4CCCCC4)[nH]c3c2)cc1`, 53.5%.
On to `COc1ccccc1-n1c(-c2cc(O)ccc2C)cn2c3c(=O)[nH]c(=O)n(C)c3nc12`, for which the growth was 10.3%.
Regarding `COc1ccc(-c2nnc(SCC(=O)Nc3ccc(/C(C)=N\O)cc3)n2-c2ccccc2)cc1OC`, the growth was 70.9%.
Regarding `O=C1OCC2=C1C(c1cccc(C(F)(F)F)c1)c1cc3c(cc1N2CCO)OCO3` (stereo not given), the growth is 37.2%.
With `CN1CCN(CCCOC(=O)c2c3c(n4ccccc24)C(=O)c2ncccc2C3=O)CC1` the figure was 4.12% (active); with `COc1cc(/C=N/Nc2ccccc2F)cc(OC)c1OC`, 86.1%.
Consider `CCn1cc(C2=C(c3cn(C)c4ncccc34)C(=O)NC2=O)c2cccnc21`, for which the growth is 64.5%.
With `Nc1ccc([N+](=O)[O-])cc1N=C/C=C/c1ccccc1` the figure was 64.8%.
